Bioassay records (PubChem)
This is one part of a sample in which hits are shown more often than they occur.
ST2 inh: IL1RL1 inhibition. Q01638. AlphaLISA ST2-Fc/biotin-IL-33 interaction, 1 h. inhibition, % for hits at 17 µM. 78,000 compounds, 2.3% hits. AID 1259354; in the data active = inhibition above about 30%
Hits are given with their value; – = inactive.

SMILES	ST2 inh
CCSCCOC(=O)C1=C(C)Nc2ccccc2S1	43%
COC[C@H]1CCCN1[C@@H]1[C@H](O)[C@H](CO)O[C@@H]1CNC(=O)NC(C)C	–
NS(=O)(=O)c1cc(C(=O)Nc2ccccc2)c(Cl)cc1Cl	–
O=C1CC(c2ccccc2)=Nc2ccccc2N1	–
COc1ccc(NC(=O)N[C@H]2[C@H](O)[C@@H](N3CCC(Cc4ccccc4)CC3)[C@@H]3OC[C@H]2O3)cc1	–
O=C(Cc1ccccc1[N+](=O)[O-])N1CCN(c2ccccn2)CC1	–
CC(C)(C)n1nc2c(c1NC(=O)c1cc(Br)ccc1Cl)CSC2	–
Nc1ccc2c(c1)OC1(CCCCC1)O2	37%
CCOC(=O)C1=C(C)N=C2SCC(=O)N2C1c1ccc(OCC)c(OCC)c1 (centres undefined)	–
COC(=O)c1cccc(NC(=S)N[C@H]2CO[C@H]3[C@@H]2OC[C@H]3OC(=O)NC2CCCCC2)c1	–
CCn1c(/C=C/c2ccc(F)cc2)nc2ccccc2c1=O	–
CC1CCN(CCCNC(=O)c2cn(C)c(=O)c3c2c2ccccc2n3C)CC1	–
O=C(c1ccc2c(Cl)c3c(nc2c1)CCCC3)N1CCN(c2ncccn2)CC1	–
Cc1ccccc1NCN1C(=O)C2C3C=CC(C3)C2C1=O (centres undefined)	–
CCc1cc2c(=O)c(-c3ccc4c(c3)OCCO4)coc2cc1OC(C)C	–
COc1cc(/C=C2\SC(c3ccc(C)cc3)=NC2=O)ccc1O	62.0%
CNc1nc2c(C)cccn2c(=O)c1C=Nc1ccccc1	33.0%
CC(=O)c1cccc(NC(=O)O[C@@H]2CO[C@H]3[C@@H]2OC[C@@H]3NC(=S)Nc2ccccc2)c1	–
Cc1ccc2nc(-c3ccc(NC(=O)c4ccc(Br)o4)cc3)oc2c1	–
CC1=CCC(C(=O)O)(C(=O)n2nc(C)cc2C)C(c2ccc(Br)cc2)C1 (centres undefined)	–
Cc1cccc(NC(=O)CCC2CCCCC2)n1	–
Cc1cc(C)n(-c2nc3ccccc3[nH]c2=O)n1	46.0%
Oc1ccc(N=Cc2cccc(I)c2O)cc1-c1nc2ccccc2o1	41%
O=c1oc2cc(O)ccc2cc1-c1nc(-c2ccc3ccccc3c2)cs1	–
Cc1c(Cl)cccc1NS(=O)(=O)c1ccc(NS(C)(=O)=O)cc1	–
SMILES	ST2 inh
CCOC(=O)c1c(NC(=O)C(C)Oc2ccccc2Br)sc(C)c1C (centres undefined)	–
Cc1ccc(S(=O)(=O)CC(Cn2nc(Cl)nc2Cl)n2nc(Cl)nc2Cl)cc1 (centres undefined)	–
O=C(O)c1ccc2c(c1)C(=O)N(c1ccc(-c3nc4ccccc4[nH]3)cc1)C2=O	–
COc1ccc(S(=O)(=O)N=C2C(C)=CC(=O)C=C2C)cc1	–
Cc1ccc(F)cc1-n1c(Cc2ccncc2)n[nH]c1=O	–
Clc1ccc2nc(N3CCCC3)sc2c1	–
COc1cc2c(=O)n(Cc3ccc(C(=O)NC(C)C)cc3)c(=O)n(CC(N)=O)c2cc1OC	–
COc1ccc(C(=O)Nc2ccc([N+](=O)[O-])cc2)cc1	–
O=C(NCc1cccnc1)c1ccc(N2CCC(NCc3cccc(C(F)(F)F)c3)CC2)cc1	–
CC(C)(C)c1ccc(OCc2nnc(SCc3csc(N)n3)n2-c2ccccc2)cc1	–
Cn1c(=O)c2cc(S(=O)(=O)Nc3ccc(Br)cc3)ccc2n(C)c1=O	–
COc1ccccc1-n1cc(C(=O)NCc2snnc2C)cn1	–
Nc1ccc(-c2nnc(-c3ccc(N)cc3)o2)cc1	37.0%
CCOC(=O)C1(Cc2cccc(F)c2)CCN(Cc2nccn2CC)CC1	–
O=c1[nH]c(Nc2ccc(Cl)cc2)nnc1Cc1ccccc1Cl	–
O=C(Nc1cccc(-c2ccco2)c1)C1CCN(Cc2cccn2-c2ccccn2)CC1	32.0%
O=C(NCCN1CCN(C(=O)c2ccc(Cl)cc2Cl)CC1)C(=O)Nc1ccc(F)cc1	–
Cc1cccc(N=Cc2cc3c(cc2[N+](=O)[O-])OCO3)c1	33%
CS(=O)(=O)c1ccc2nc(NC(=O)c3ccccc3C(=O)O)sc2c1	–
Cc1cccn2c(=O)c(C=NCCO)c(NCc3ccccc3)nc12	–
CCOc1ccc(C2CC(c3ccccc3OC)n3ncnc3N2)cc1 (centres undefined)	–
COc1ccc(N2COc3ccc(Cl)cc3C2)cc1	37.0%
COc1ccc(C(=O)O/N=C2\c3ccccc3-c3nc4ccccc4nc32)cc1	–
COc1ccc2c(=O)c(-c3ccccc3C)c(C(F)(F)F)oc2c1	75%
C[C@@H]1CC[C@@]2(C)C(CO)=CCC[C@@H]2[C@@]1(C)CC/C(=C/C(=O)O)CO	36.0%
SMILES	ST2 inh
CC1=CC(=O)CC2C1(C)CCC(C)C2(C)CC/C(C)=C/C(=O)O (centres undefined)	–
N#Cc1c(N)n(-c2ccc(C(=O)O)cc2)c2nc3ccccc3nc12	36.0%
Cc1ccc(C)c2c(N)c3c(nc12)CCCCC3	–
CC(=O)c1sc(NC(=O)c2ccc(S(=O)(=O)N3CCc4ccccc43)cc2)nc1C	–
CCN1C(=O)c2ccc(Br)cc2C1=O	–
CC(CN1CCCC1)CN(C)C(=O)c1ccc(NC(=O)C2CCC2)cc1 (centres undefined)	–
COc1cc(C)c(CNCc2cccnc2N2CCN(C(C)=O)CC2)cc1C	–
CC(C)CCN1CCN(Cc2nc3ccccc3[nH]2)CC1CCO (centres undefined)	–
